In PubChem BioAssay (Tox21):
Inconclusive results are not listed. Calls of active or inactive are those of the source. Unless noted, the call rests on the fitted dose curve; in most records, active means well fitted curve in the direction sought with a large enough effect in the repeat runs; inconclusive means weak or mixed curves; inactive means no such curve, though single readings can be large; an effect the other way counts as inactive or inconclusive.

Legend:
[1] = qHTS assay for small molecule agonists of the p53 signaling pathway (AID 651631; calls by dose curve; further: nearly all actives have a fitted effect of over 15% in size; further: potency means the concentration at half of the fitted maximal effect)
In short: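 Fluorescence intensity from cleaved LiveBLAzer B/G substrate (2 h, room temperature) served as the signal. Beforehand, HCT-116 reporter cells bearing p53 response elements were treated 16 h at 37 °C with DMSO-dissolved compounds.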

[2] = qHTS assay for small molecules that induce genotoxicity in human embryonic kidney cells expressing luciferase-tagged ATAD5 (AID 651632); further: nearly all actives have a fitted effect of over 15% in size
In short: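 A rise in luciferase signal from ATAD5-tagged HEK293T cells marks genetic stress. Cells were exposed to compounds for 16 hr at 37C, 5% CO2, then luciferase was quantified after a 30 min room-temperature incubation with Amplite.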

[3] = qHTS assay for small molecule agonists of the p53 signaling pathway - cell viability (AID 651633; calls by dose curve;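 further: p53RE-bla HCT reporter cells with a stable beta-lactamase p53 reporter; series mostly up to about 83 µM; nearly all actives have a fitted effect of over 30% in size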)
In short: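 Viability counter-read: CellTiter-Glo luminescence (30 min, room temperature) in the same p53RE-bla plates. These plates had been exposed to compounds for 16 h at 37 C.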

[4] = qHTS assay for small molecules that induce genotoxicity in human embryonic kidney cells expressing luciferase-tagged ATAD5 - cell viability (AID 651634; calls by dose curve; further: nearly all actives have a fitted effect of over 25% in size)
In short: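 Cytotoxicity counter-readout: after 15.5 hr compound treatment at 37C, live-cell protease activity in ATAD5-luciferase HEK293T cells measured by CellTiter-Fluor fluorescence, 30 min development at 37C.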

[5] = qHTS assay for small molecule disruptors of the mitochondrial membrane potential - cell viability (AID 720634; calls by dose curve;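 further: human HepG2 liver cancer cells; series mostly up to about 83 µM; nearly all actives have a fitted effect of over 20% in size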)
In short: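 Cytotoxicity was quantified from ATP content by CellTiter-Glo luminescence in the same wells as the MMP dye read-out. HepG2 (2,000 cells/well) were plated overnight and exposed to compounds for 1 hr at 37 C.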

[6] = qHTS assay to test for compound auto fluorescence at 590 nm (red) in HepG2 cells (AID 720674)
In short: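 1 hr compound incubation on HepG2 cells, 37 C, 5% CO2; plate read ex 540 nm / em 590 nm; intensities reported as Rose Bengal sodium equivalents.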

[7] = qHTS assay to test for compound auto fluorescence at 535 nm (green) in HepG2 cells (AID 720675)
[8] = qHTS assay to test for compound auto fluorescence at 460 nm (blue) in HEK293 cells (AID 720678)
In short: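 HEK293 cells (2,000/well, medium with 10% dialyzed FBS) attached 4-5 hr, then exposed to compound overnight at 37C, 5% CO2. Blue fluorescence read at 405/460 nm, with triamterene as reference fluorophore.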

[9] = qHTS assay to test for compound auto fluorescence at 590 nm (red) in HEK293 cells (AID 720679)
In short: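 HEK293 cells (2,000/well, 10% dialyzed FBS) attached 4-5 hr, then dosed with compound or DMSO and incubated overnight at 37C, 5% CO2. Red fluorescence read at 540/590 nm, Rose Bengal sodium as reference fluorophore.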

[10] = qHTS assay to test for compound auto fluorescence at 535 nm (green) in HEK293 cells (AID 720680)
[11] = qHTS assay to test for compound auto fluorescence at 460 nm (blue) in HEK293 cell free culture (AID 720681)
In short: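 Blue fluorescence (Ex 405/Em 460 nm, triamterene-equivalent) was read immediately after pin transfer of compound or DMSO into medium (DMEM, 10% FBS) without cells.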

[12] = qHTS assay to test for compound auto fluorescence at 535 nm (green) in HEK293 cell free culture (AID 720682)
In short: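 Intrinsic compound fluorescence is measured in culture medium containing 10% FBS, with excitation at 485 nm and detection at 535 nm, referenced to fluorescein.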

[13] = qHTS assay to test for compound auto fluorescence at 590 nm (red) in HEK293 cell free culture (AID 720683)
In short: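 Red-channel autofluorescence of compounds in culture medium (DMEM, 10% FBS), no cells, measured at 540/590 nm. Rose Bengal sodium is the reference fluorophore for equivalence.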

[14] = qHTS assay to test for compound auto fluorescence at 590 nm (red) in HepG2 cell free culture (AID 720684)
In short: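 Cell-free; medium MEM + 10% FBS; compound or DMSO added by pintool; read Ex 540/Em 590 nm; Rose Bengal sodium as red reference fluorophore.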

[15] = qHTS assay to test for compound auto fluorescence at 460 nm (blue) in HepG2 cell free culture (AID 720685)
In short: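 Cell-free plates of MEM plus 10% FBS received 23 nL compound or DMSO vehicle; blue-channel (405/460 nm) intensity scored against triamterene as reference fluorophore.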

[16] = qHTS assay to test for compound auto fluorescence at 535 nm (green) in HepG2 cell free culture (AID 720686)
[17] = qHTS assay to test for compound auto fluorescence at 460 nm (blue) in HepG2 cells (AID 720687)
In short: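 Blue-channel autofluorescence (Ex/Em 405/460 nm, triamterene-equivalent) was measured after 1 hr compound exposure at 37 C, 5% CO2. Cells were HepG2, plated overnight at 37 C in MEM plus 10% FBS.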

[18] = molecular target: Glucocorticoid receptor (Homo sapiens) (UniProt P04150); test: qHTS assay to identify small molecule agonists of the glucocorticoid receptor (GR) signaling pathway (AID 720691; active means well fitted activation curve with a large enough effect in the signal ratio in the repeat runs, not every such curve was filed as active; the % refers to the signal ratio)
In short: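 Agonist-mode qHTS in HeLa cells stably expressing a glucocorticoid-response-element beta-lactamase reporter. Fluorescence intensity read with FRET substrate (2 h, room temperature) after 18 h compound treatment at 37 C.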

[19] = molecular target: Glucocorticoid receptor (Homo sapiens) (UniProt P04150); test: qHTS assay to identify small molecule antagonists of the glucocorticoid receptor (GR) signaling pathway (AID 720692; active means well fitted inhibition curve with a large enough effect in the signal ratio in the repeat runs, not every such curve was filed as active; the % refers to the signal ratio)
In short: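 Inhibition of dexamethasone-driven (5 nM final) beta-lactamase expression was measured in GRE-reporter HeLa cells over 18 h at 37C. Fluorescence was read after 2 h with the B/G FRET substrate at room temperature.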

[20] = qHTS assay for small molecule disruptors of the mitochondrial membrane potential (AID 720635)
In short: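 Mitochondrial membrane potential tracked with Mito-MPS dye, red aggregates (ex 540/em 590 nm) against green monomers (ex 490/em 535 nm). Compound treatment 1 hr at 37C, dye 30 min in HepG2.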
On the % scale 0 is the no-effect control and ±100 the full control effect.

Chain of Glucocorticoid receptor (Homo sapiens) (P04150 whole entry, looked up): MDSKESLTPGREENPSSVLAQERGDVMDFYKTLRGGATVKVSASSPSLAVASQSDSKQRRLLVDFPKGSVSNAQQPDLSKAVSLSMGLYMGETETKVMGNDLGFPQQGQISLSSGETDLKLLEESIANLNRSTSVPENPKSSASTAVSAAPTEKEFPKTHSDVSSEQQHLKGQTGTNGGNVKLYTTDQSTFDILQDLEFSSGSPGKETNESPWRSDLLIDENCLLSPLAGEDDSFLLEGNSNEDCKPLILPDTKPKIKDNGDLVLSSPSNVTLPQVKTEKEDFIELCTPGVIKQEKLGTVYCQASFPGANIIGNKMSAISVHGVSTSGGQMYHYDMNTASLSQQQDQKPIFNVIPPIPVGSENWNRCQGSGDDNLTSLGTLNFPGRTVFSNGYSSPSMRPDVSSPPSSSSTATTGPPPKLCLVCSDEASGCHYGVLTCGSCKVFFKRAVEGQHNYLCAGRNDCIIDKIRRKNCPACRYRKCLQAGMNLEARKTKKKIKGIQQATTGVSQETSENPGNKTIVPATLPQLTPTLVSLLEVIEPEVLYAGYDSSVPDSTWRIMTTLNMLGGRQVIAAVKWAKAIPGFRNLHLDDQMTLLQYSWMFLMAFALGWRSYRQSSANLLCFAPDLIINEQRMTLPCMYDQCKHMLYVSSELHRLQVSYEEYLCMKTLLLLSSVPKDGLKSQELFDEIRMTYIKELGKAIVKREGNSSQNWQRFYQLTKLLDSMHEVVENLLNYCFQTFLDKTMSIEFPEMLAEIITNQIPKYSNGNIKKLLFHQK

O=C(O)CCCc1c[nH]c2ccccc12
inactive: Potency [1] | Potency [2] | Potency [3] | Potency [4] | outcome [5] | outcome [6] | outcome [7] | Potency [8] | outcome [9] | outcome [10] | Potency [11] | outcome [12] | outcome [13] | outcome [14] | Potency [15] | outcome [16] | Potency [17] | Potency [18] | Potency [19]

C=C(C)c1ccccc1
inactive: Potency [1] | Potency [2] | Potency [3] | Potency [4] | outcome [5] | Potency [20] | outcome [6] | Potency [8] | outcome [10] | Potency [11] | outcome [12] | outcome [13] | outcome [14] | Potency [15] | outcome [16] | Potency [17]

NC(=O)c1ccccc1[N+](=O)[O-]
inactive: Potency [1] | Potency [2] | Potency [3] | Potency [4] | outcome [5] | outcome [6] | outcome [7] | Potency [8] | outcome [9] | outcome [10] | Potency [11] | outcome [12] | outcome [13] | outcome [14] | Potency [15] | outcome [16] | Potency [17]

O=NN(CCCl)C(=O)NCCCl
active: Potency [1] 1.19 µM
inactive: Potency [2] | Potency [3] | Potency [4] | outcome [5] | Potency [20] | outcome [6] | Potency [8] | outcome [9] | outcome [10] | Potency [11] | outcome [12] | outcome [13] | outcome [14] | Potency [15] | outcome [16] | Potency [17] | Potency [18] | Potency [19]

CC(=O)Oc1cccc(O)c1
inactive: Potency [1] | Potency [2] | Potency [3] | Potency [4] | outcome [5] | outcome [6] | outcome [7] | Potency [8] | outcome [9] | outcome [10] | Potency [11] | outcome [12] | outcome [13] | outcome [14] | Potency [15] | outcome [16] | Potency [17] | Potency [18]

CCCCCCCCCCCCCCN(C)C
inactive: Potency [1] | Potency [2] | Potency [3] | Potency [4] | outcome [5] | Potency [20] | fluorescence, relative to Rose Bengal [6] 0.132% [at 18.6 µM] | fluorescence, % of triamterene [8] -0.142% [at 18.6 µM] | fluorescence, % of fluorescent control [9] 0.0361% [at 18.6 µM] | fluorescence, % of fluorescein [10] 0.0258% [at 18.6 µM] | fluorescence, % of fluorescent control [11] 0.0125% [at 18.6 µM] | activity change [12] -0.0109% [at 18.6 µM] | fluorescence, % of fluorescent control [13] -0.0109% [at 18.6 µM] | fluorescence, % of Rose Bengal [14] -0.054% [at 18.6 µM] | fluorescence, % of fluorescent control [15] -0.025% [at 18.6 µM] | fluorescence, % of fluorescein control [16] -0.0531% [at 18.6 µM] | fluorescence, % of fluorescent control [17] -0.0432% [at 18.6 µM] | Potency [18] | Potency [19]

CC(C)c1ccc(C#N)cc1
inactive: Potency [1] | Potency [2] | Potency [3] | Potency [4] | outcome [5] | Potency [20] | outcome [6] | Potency [8] | outcome [9] | outcome [10] | Potency [11] | outcome [12] | outcome [13] | outcome [14] | Potency [15] | outcome [16] | Potency [17] | Potency [18] | Potency [19]
